Laboratory results taken from PubChem BioAssay AID686971 (National Center for Advancing Translational Sciences (NCATS), 2013).
Hit rate of the full screen: of about 360,000 compounds, about 7,500 (2.1%) were called active. Inconclusive results (about 8%) are left out. What follows is part of a selection rich in actives, with near analogues and random picks from the rest. A number with no mark means an inactive call. Calls follow the shape of the dose curve; as a rule, active = well fitted cell-killing curve with a large enough effect; inconclusive = small, poorly fitted or top-dose-only effect, or effect the other way, or another doubt; inactive = no such curve, though single readings can be large or run the other way.

assay: qHTS for induction of synthetic lethality in tumor cells producing 2HG: qHTS for the HT-1080-IDH1KD cell line; conditions: HT-1080 IDH1 knockdown viability, ATP luminescence, 48 h; series mostly up to 46.1 µM; activity, negative = toxicity: at the top concentration;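 as to activity, negative = toxicity: 0% = DMSO wells and -100% = cell-free medium wells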
How it was run: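 CellTiter-Glo luminescence after 48 h compound exposure at 37 degrees C of IDH1-knockdown HT-1080 cells in 5% FBS RPMI. %Activity scaled between DMSO wells and cell-free media wells, with curves fitted and assigned curve classes.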
Potency is read from the fitted curve at half-maximal effect.

SMILES | activity, negative = toxicity | Potency
CC(C)CCNC(=O)c1[nH]c(C(F)(F)F)nc1-c1ccccc1 | 7.3% | –
c1cc(-c2ccc3[nH]ccc3c2)n2ccnc2c1 | -28% | –
COc1ccc(C(C#N)=C2C=CC(=NO)c3ccccc32)cc1 | – | 0.517 µM (active)
Cn1c(COc2ccc(Cl)cc2)nc2ccccc2c1=O | 4.13% [at 9.24 µM] | –
O=C(Nc1cc(F)ccc1F)c1ccc2c(=O)n3c(nc2c1)CCC3 | 12.3% | –
COc1ccc(-c2ccc(CN3C(C(C)C)C(=O)N(Cc4cn(CC5CCCCC5)nn4)CCS3(=O)=O)cc2)cn1 (stereo not drawn) | -3.81% | –
O=C(Nc1ccc(OCCO)cc1)c1csc([C@H]2C[C@H](O)[C@@H](CO)O2)n1 | 10.3% | –
CCCCN1C[C@H](c2ccc(Br)cc2)[C@@H](CC(=O)Nc2ccc(Br)cc2)C1=O | -2.8% | –
CCOC(=O)[C@]12CCCC=C1N(CCC1=CCCCC1)C(=O)[C@H](CC(=O)N1CCN(C(=O)c3ccco3)CC1)C2 | -9.21% | –
COc1cccc(-c2cnc3c(NC(C)=O)cc(-c4cc(F)ccc4OC)cn23)c1 | – | 9.2 µM (active)
CC1(C)CCc2cc(S(=O)(=O)N3CCN(c4nc(-c5cccs5)nc5ccccc45)CC3)ccc2O1 | 5.15% | –
C[C@H](CO)N1C[C@H](C)[C@H](CN(C)C(=O)c2ccncc2)OCc2ccccc2-c2c(n(C)c3ccccc23)C1=O | -7.3% | –
O=C(/C=C/c1ccc([N+](=O)[O-])o1)NNC(=O)c1ccc(F)cc1 | – | 2.59 µM (active)
CC(C)NC(=O)N1Cc2cc(C(=O)NCC(F)(F)F)nc(-c3cccc(-c4cc5ccccc5o4)c3)c2[C@@H]1CCO | -18.3% | –
Cc1ccc(C=O)c([B-](F)(F)F)c1 | 3.04% | –
N#CCCC(C#N)(c1cccnc1)N1CCOCC1 (stereo not drawn) | 5.2% | –
Nc1nc(Nc2ccccc2F)nc(NC2CCCCC2)c1[N+](=O)[O-] | – | 18.4 µM (active)
Cc1ccccc1C(=O)Nc1ccc(N2CCCCCC2)cc1 | – | 14.6 µM (active)
Cc1ccc(S(=O)(=O)C2(S(=O)(=O)c3ccc(C)cc3)CCCC2)cc1 | – | 11.6 µM (active)
Cc1ccc(S(=O)(=O)N2[C@@H](Cc3ccccc3)CO[C@H]2CC(=O)OCc2ccccc2)cc1 | -15.2% | –
O=c1[nH]c(N2CCN(Cc3ccc4c(c3)OCO4)CC2)nc2c1CCCC2 | -0.272% | –
Clc1cccc(N=C2NN=C(c3ccc4c(c3)OCCO4)CS2)c1 | – | 7.94 µM (active)
Cc1cc(Nc2ccc(C)c(C)c2)n2ncnc2n1 | -2.91% | –
CCC(CC)C(C(=O)NC1CCCC1)N1CCN(c2cc(C)nc3ccccc23)CC1 (stereo not drawn) | -24.2% | –

SMILES | activity, negative = toxicity | Potency
COc1ccc(OC)c(Cc2cnc3nc(N)nc(N)c3c2C)c1 | – | 0.0103 µM (active)
CC1(C2CC2)NC(=O)N(CC(=O)N2CCN(c3ccccc3F)CC2)C1=O (stereo not drawn) | -2.54% | –
COc1cc(C=NC2CCCCC2)ccc1O | 0.126% | –
COc1ccc(-c2c(C)cc3oc(=O)cc(-c4ccccc4)c3c2C)cc1OC | 5.89% | –
CCc1c(N=O)c(-c2ccccc2)n(O)[n+]1[O-] | -7.78% | –
CC[C@]1(O)CC2CN(CCc3c([nH]c4ccccc34)[C@@](C(=O)OC)(c3cc4c(cc3OC)N(C=O)[C@H]3[C@@](O)(C(=O)OC)[C@H](OC(C)=O)[C@]5(CC)C=CCN6CC[C@]43[C@@H]65)C2)C1 (stereo partly drawn) | – | 0.184 µM (active)
COc1ccc(S(=O)(=O)N(C)C[C@H]2OCc3cnnn3CCCC(=O)N([C@H](C)CO)C[C@H]2C)cc1 | -3.99% | –
COc1ccc(-c2c(C)cc3oc(=O)cc(-c4ccccc4)c3c2C)cc1F | 13.4% | –
CC1Cc2[nH][nH]c(=O)c2C(C2CC2)O1 (stereo not drawn) | 7.36% | –
Cc1cc2nnc(SCC(=O)N3CCN(c4ccccc4)CC3)n2c(N)n1 | 21.7% | –
O=C1C(Sc2cccc(F)c2)=C[C@@]2(O)CC[C@@H](O)[C@]1(Sc1cccc(F)c1)[C@H]2O | -28.1% | –
CN1CCn2cnc(C(=O)NCC(=O)OC(C)(C)C)c2C1=O | 7.32% | –
C[C@H]1CN(c2ccc(Br)cc2)C(=O)[C@@H]1CC(=O)Nc1ccc(Br)cc1 | -0.729% | –
O=C(CC[C@H]1O[C@@H](n2ccc(=O)[nH]c2=O)[C@H](O)[C@@H]1O)N[C@H](Cc1ccccc1)C(=O)NCc1ccco1 | 29.4% | –
CCc1noc(C)c1C(=O)NNC(=O)c1ccc(F)cc1 | -1.3% | –
CSc1ncnc2c1ncn2CCCNCc1cccs1 | -0.667% | –
Nc1ncnc2c1ncn2[C@@H]1O[C@H](C(=O)N2CCSC2)[C@@H](O)[C@H]1O | 19% | –
O=C(NCCc1ccccc1)C1CCN(S(=O)(=O)c2ccc(Br)s2)CC1 | -5.3% | –
O=C(Nc1ccc(Cl)cn1)c1ccccc1-c1ccccc1 | 5.73% | –
NNC(=O)c1nnn(-c2nonc2N)c1CN1CCCC1 | -3.44% | –
CC1(C)C2CCC1(C)C(OC(=O)c1ccc(O)cc1)C2 (stereo not drawn) | -11.3% | –
COc1ccc(-c2nnc(-c3ccc4ccccc4c3)o2)cc1 | 14.4% | –
Cc1cccc(-c2nc(Nc3ccc(O)cc3)c3ccccc3n2)c1 | – | 11.6 µM (active)
O=C(COC(=O)COc1cc(Cl)c(Cl)cc1Cl)NC1CC1 | 0.578% | –
